ELG1 repair inh: qHTS screen for small molecules that inhibit ELG1-dependent DNA repair in human embryonic kidney (HEK293T) cells expressing luciferase-tagged ELG1; Potency, µM (highest dose often 46.1 µM), without a hit: top-dose activity change, negative = inhibition, most hits filed as inhibitors; HEK293T ELG1-luciferase reporter, luminescence, 16 h; DNA damage induced by 5-fluorouridine; actives 2.3% (n = 330,000); also: nearly all actives have a fitted effect of over 55% in size
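Cells (2,000 per well) received 5-fluorouridine plus test compound or DMSO and were incubated 16 hr at 37 °C, 5% CO2. Luciferase activity was read by luminescence 30 min after ONE-Glo addition; signal suppression marked inhibition of damage-induced ELG1 function.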
12-LOX inh: Primary qHTS assay for inhibitors of human arachidonate 12S-lipoxygenase (ALOX12): Round 2. Polyunsaturated fatty acid lipoxygenase ALOX12 (Homo sapiens), P18054. purified 12hLO, xylenol orange hydroperoxide absorbance. Potency, µM (titrated, usually from 108 µM), for inactives: at the top dose activity change, negative = inhibition, actives largely listed as inhibitors. actives 1.1% (n = 580,000). AID 1671190, 2021
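Purified human 12hLO at 150 nM in 25 mM Hepes, 0.01% Triton X-100, pH 7.0, preincubated 15 min at room temperature with compound. Reaction started with 40 uM arachidonic acid, 30 min at room temperature. Hydroperoxide measured by Fe-xylenol orange, 573/405 nm absorbance ratio.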
DT40 TDP1 CPT: qHTS for Inhibitors of human tyrosyl-DNA phosphodiesterase 1 (TDP1): qHTS in cells in presence of CPT; chicken DT40 Tdp1-/-;hTDP1 cells + 20 nM CPT, ATP luminescence, 48 h; Potency, µM (highest dose often 46.2 µM), without a hit: at the top dose activity change, negative = growth inhibition, hits mostly inhibitors; actives 12% (n = 420,000); AID 686979, 2013; also: nearly all actives have a fitted effect of over 55% in size
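Chicken DT40 Tdp1-/- cells complemented with human TDP1, 400 cells/well, exposed to compounds plus 20 nM camptothecin for at least 48 h at 37 C; viability read as ATP content by CellTiter-Glo luminescence.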
VP16 counter: VP16 counterscreen qHTS for inhibitors of ROR gamma transcriptional activity | AID 2546, 2010 | Potency, µM (series often up to 53.6 µM), for inactives: top-dose activity, negative = inhibition, usual class: inhibitors | Drosophila S2 Gal4-VP16 UAS-luciferase, luminescence, 20 h | actives 3.5% (n = 310,000);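 also: Gal4-VP16 expression switched on by copper sulfate through the metallothionein promoter; nearly all actives have a fitted effect of over 50% in size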
RORgamma inh: qHTS for inhibitors of ROR gamma transcriptional activity. Nuclear receptor ROR-gamma (Mus musculus), P51450. Drosophila S2 Gal4-RORgamma UAS-luciferase reporter, 20 h. Potency, µM (series often up to 53.6 µM), for inactives: at the top dose activity change, negative = inhibition, most hits filed as inhibitors. actives 5.4% (n = 310,000); also: nearly all actives have a fitted effect of over 60% in size
Target sequence (P51450 whole entry, looked up, the tested form may be a part): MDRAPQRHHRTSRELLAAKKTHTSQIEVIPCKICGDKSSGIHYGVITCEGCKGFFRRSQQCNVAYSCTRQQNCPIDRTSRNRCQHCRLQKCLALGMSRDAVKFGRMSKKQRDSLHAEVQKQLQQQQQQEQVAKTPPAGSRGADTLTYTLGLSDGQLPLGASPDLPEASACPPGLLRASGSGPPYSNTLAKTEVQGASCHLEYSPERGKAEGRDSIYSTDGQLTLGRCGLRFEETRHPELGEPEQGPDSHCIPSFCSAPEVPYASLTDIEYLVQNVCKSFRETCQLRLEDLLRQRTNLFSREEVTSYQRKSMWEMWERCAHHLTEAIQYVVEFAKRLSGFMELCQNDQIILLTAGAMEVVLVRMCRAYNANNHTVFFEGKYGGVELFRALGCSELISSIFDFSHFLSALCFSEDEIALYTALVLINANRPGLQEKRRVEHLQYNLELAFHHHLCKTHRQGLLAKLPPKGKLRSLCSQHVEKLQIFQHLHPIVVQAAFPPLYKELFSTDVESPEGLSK
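Compounds are pin-transferred onto Drosophila Schneider cells expressing a copper-inducible Gal4–ROR gamma transactivation domain fusion. After 1 hr, copper sulfate is added to 700 uM final; luciferase is read 20 hr later.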
DT40 TDP1 no CPT: qHTS for Inhibitors of human tyrosyl-DNA phosphodiesterase 1 (TDP1): qHTS in cells in absence of CPT | Potency, µM (series often up to 46.2 µM), for the others: at the highest dose activity change, negative = growth inhibition, hits mostly inhibitors | DT40 Tdp1-/- hTDP1 cells, no CPT, ATP luminescence, 48 h | actives 15% (n = 420,000); also: nearly all actives have a fitted effect of over 55% in size
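DT40 Tdp1-/-;hTDP1 cells, no CPT (DMSO vehicle only), 400 cells/well; compounds pin-transferred; ≥48 hr, 37 °C; CellTiter-Glo 30 min RT dark, luminescence read.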
Numbers without * were called inactive; ? = inconclusive; . = no result given; [ ] = dose if it differs, or a comment. Only some compounds are listed: those with a hit (about 15% of all), similar ones and a draw of the others. Calls follow the shape of the dose curve; as a rule, active = well fitted curve in the direction sought with a large enough effect; inconclusive = small, poorly fitted or top-dose-only effect, or another doubt; inactive = no such curve, though single readings can be large; an effect the other way counts as inactive or inconclusive. % is scaled to controls: 0 for no effect and ±100 for the full control effect; potency is read from the fitted curve at half-maximal effect.

SMILES	ELG1 repair inh	12-LOX inh	DT40 TDP1 CPT	VP16 counter	RORgamma inh	DT40 TDP1 no CPT
O=C1COc2cc(S(=O)(=O)NCc3ccco3)c(Cl)cc2N1	.	2%	18µM*	.	.	?
N#C/C(=C/c1cccn1-c1cccc(C(=O)O)c1)c1ccc(Cl)cc1	3%	45µM*	0%	2%	3%	-8%
CCOc1ccc(CC2S/C(=N/c3ccccn3)NC2=O)cc1 (stereo not drawn)	-7%	21%	-20%	5µM*	3.2µM*	?
N#Cc1ccc(CSc2ccc3c(c2)OCCCO3)cc1	.	-19%	.	.	.	.
CC(=O)N1CC(C)Sc2ccc(S(=O)(=O)NCCc3ccccc3)cc21 (stereo not drawn)	19%	-11%	13µM*	-27%	23%	10µM*
CCCn1nc(C(=O)NCC(c2ccccc2)N2CCCC2)ccc1=O (stereo not drawn)	.	23%	.	.	.	.
Cc1ccc2c(CNCc3ccc(C)o3)c(C(=O)O)n(Cc3ccc(F)cc3)c2c1	.	-21%	?	.	.	16µM*
Cc1nnsc1NC(=O)OCc1ccc(Cl)cc1Cl	2%	0%	-25%	-9%	?	?
Cc1ccc(CNC(=O)Cc2ccc(Br)cc2)cc1	0%	22%	9.2µM*	18%	36%	7.3µM*
CC(C)C[C@@H](CSc1ccccc1)N1CCN(CC(C)C)CCC1=O	?	5%	29µM*	-4%	-1%	14µM*
Cc1ccc(Cn2c(CNC(=O)c3ccccc3Br)nc3cccnc32)cc1	.	-13%	?	.	.	16µM*
COC(=O)c1ccc2nc(CO[C@H]3CN(Cc4ccccc4)C[C@H]3F)[nH]c2c1	.	62%[176 µM]	.	.	.	.
CCNc1nc(SCCOc2ccc(Br)cc2)nc(N(C)C)n1	?	2%	?	?	-73%	15µM*
COc1ccc2c(c1)CCc1c(C(=O)Nc3c(C)nn(Cc4ccc(Cl)c(Cl)c4)c3C)noc1-2	.	?	12µM*	.	.	13µM*
CCCCn1c(=O)[nH]c(=O)c2c1nc(-c1ccc(-c3ccccc3Br)o1)n2CCOC	2.6µM*	?	?	-3%	24%	?
N#CCN1CCNCC1	.	17%	.	.	.	.
CN(C(=O)Cc1cccc(Cl)c1)C1CCCc2ccccc21 (stereo not drawn)	.	-1%[176 µM]	.	.	.	.
O=C(NNC(=O)c1ccccc1F)c1cccc(S(=O)(=O)N2CCc3ccccc32)c1	-22%	-8%	18µM*	.	.	10µM*
COc1cc2c(cc1OC)C(C)N(C(=S)NC(=O)c1ccccc1)CC2 (stereo not drawn)	?	-16%	?	2.2µM*	1.3µM*	21µM*
Cc1ccc(C)c(NC(=S)N(Cc2ccc(Cl)cc2)Cc2ccc(C(=O)O)cc2)c1	-7%	45µM*	-26%	-20%	66%	-2%
C[C@@H](C(=O)NCC1CC1)[C@@H]1C[C@@]1(C)[C@@H](NC(=O)OCc1ccccc1)c1ccccc1	-5%	3%	?	0%	?	15µM*
O=C(c1ccc2c(c1)OCO2)N1CC(c2noc(C3CCCN3CC3CC3)n2)C1 (stereo not drawn)	.	28%	.	.	.	.
CCN1CCN(CCn2c(=S)[nH]c3ccccc3c2=O)CC1	0%	-44%	0%	-1%	-14%	4%
CCOc1ccccc1NS(=O)(=O)c1cc(-c2cnc(C3CC3)o2)ccc1C	.	-15%	-20%	.	.	?
COc1cccc(C(=O)N2CCC3(CC2)NC(=O)N(c2cccc(F)c2)N3)c1OC	.	3.2µM*	.	.	.	.
SMILES	ELG1 repair inh	12-LOX inh	DT40 TDP1 CPT	VP16 counter	RORgamma inh	DT40 TDP1 no CPT
C=CCNC(=O)NC(=O)COC(=O)Cc1cccc(C(F)(F)F)c1	.	-34%	.	.	.	.
CCOc1ccc(CCNC(=O)c2cc3c(-c4ccccc4F)nn(C)c3s2)cc1	.	-22%	-5%	.	.	?
COc1ccc(-c2nnc(SCC(=O)c3ccc(O)cc3O)o2)cc1	?	-8%	-3%	?	5.6µM*	-26%
Cc1ccc(NC(=O)c2nc3ccccc3nc2N2CCN(C)CC2)cc1Cl	.	2%	.	.	.	.
CC1(C(=O)NS(=O)(=O)C2CC2)CCN(C(=O)c2cc3ccccc3s2)C1 (stereo not drawn)	.	-8%	-3%	.	.	23%
COc1ccc(CNC(=O)c2nc(SCc3ccc(C)cc3)ncc2Cl)cc1	.	-13%	-10%	.	.	?
O=C(N1CCN(Cc2ccccc2)CC1)C(F)(F)C(F)(F)C(F)(F)C(F)(F)F	.	28µM*	.	.	.	.
CCCC(=O)Nc1cc2c(cc1C(=O)c1ccccc1)OCCO2	-23%	0%	9%	1%	1%	?
CCC1CCc2c(sc3nc(SCC(=O)NCc4ccco4)n(-c4ccccc4)c(=O)c23)C1 (stereo not drawn)	?	0%	29µM*	?	?	?
Cc1ccc(/C(C#N)=C\c2cccn2C)cc1	.	45µM*	.	.	.	.
Clc1ccc2c(c1)C1CC2CCN1Cc1ccccc1 (stereo not drawn)	.	3%	-5%	.	.	-14%
COc1ccccc1-c1n[nH]c(=S)n1Cc1ccccc1	-9%	28µM*	-10%	?	?	-10%
CCN(CC)c1ccc(C=Nc2ccc(Br)c(Cl)c2)cc1	.	32%	.	.	.	.
OC1CCC(NCc2ccc(-c3cnc4c(OCc5ccccc5)nccn34)cc2)CC1 (stereo not drawn)	.	-1%[176 µM]	.	.	.	.
COC(=O)[C@@]1(Cc2ccc(F)cc2)[C@H]2c3cc(C(=O)N4CCCC4)n(CCF)c3C[C@H]2CN1C(=O)c1ccccc1	.	1%	23µM*	-18%	30%	23µM*
O=C(N[C@H]1CCCNC1=O)C1=C[C@@H](NS(=O)(=O)c2cccs2)[C@@H](O)[C@H](O)C1	.	45%[176 µM]	.	.	.	.
O=[N+]([O-])c1ccc(CSc2ncnc3ccccc23)cc1	?	?	?	23%	7.9µM*	?
Cc1nn(-c2ccc(N3CCCC3)nn2)c(C)c1CCC(=O)Nc1ccc(F)c(Cl)c1	.	-22%	18µM*	.	.	26µM*
COC(=O)c1ccc(OC(=O)c2ccccn2)cc1	0%	0%	-1%	8%	-1%	-10%
Cc1ccc(C(=O)O)cc1NC(=S)NC(=O)Cc1ccccc1	0%	?	-2%	-5%	-9%	-23%
COc1ccc(C[C@H]2COC(=O)[C@@H]2Cc2ccc(OC3OC(CO)C(O)C(O)C3O)c(OC)c2)cc1OC (stereo partly drawn)	-7%	.	?	-17%	?	21µM*
